From PubChem BioAssay
Only some compounds are listed: those with a hit (about 3.4% of all), similar ones and a draw of the others.
FBW7 activator: human FBW7 E3 ligase activation, primary screen; normalized activity (activation), % at 26.1 µM; AlphaScreen FBW7–phospho-cyclin E peptide binding, activator screen; Q969H0; 650,000 compounds, 0.13% hits; in the data active means normalized activity above about 1.9%;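 further: purified mutant Fbw7 with reduced substrate affinity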
Target sequence (Q969H0 whole entry, looked up): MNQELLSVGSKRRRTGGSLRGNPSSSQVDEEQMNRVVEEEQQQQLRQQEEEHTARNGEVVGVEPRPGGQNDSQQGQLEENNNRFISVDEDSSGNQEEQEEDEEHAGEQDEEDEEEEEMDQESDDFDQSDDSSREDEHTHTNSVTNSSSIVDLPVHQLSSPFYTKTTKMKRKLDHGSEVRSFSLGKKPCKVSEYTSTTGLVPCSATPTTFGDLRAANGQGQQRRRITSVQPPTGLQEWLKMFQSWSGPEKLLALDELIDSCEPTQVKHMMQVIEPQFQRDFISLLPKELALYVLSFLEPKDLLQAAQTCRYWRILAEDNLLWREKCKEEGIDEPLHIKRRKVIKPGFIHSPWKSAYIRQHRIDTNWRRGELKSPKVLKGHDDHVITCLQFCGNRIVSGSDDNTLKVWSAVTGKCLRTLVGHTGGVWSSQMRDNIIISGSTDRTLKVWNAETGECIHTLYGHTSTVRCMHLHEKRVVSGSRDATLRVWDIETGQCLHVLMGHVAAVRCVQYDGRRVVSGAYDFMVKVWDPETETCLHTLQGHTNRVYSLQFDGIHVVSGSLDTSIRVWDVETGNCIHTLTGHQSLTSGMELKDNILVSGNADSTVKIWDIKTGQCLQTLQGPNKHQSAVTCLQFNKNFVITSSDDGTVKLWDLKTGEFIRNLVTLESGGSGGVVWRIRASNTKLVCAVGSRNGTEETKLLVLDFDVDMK
GPR151 activ: human GPR151 activation | AID 1508602 | activation, % at 11.2 µM | 650,000 compounds, 1% hits | Q8TDV0 | PathHunter beta-arrestin GPR151 cells, luminescence; in the data active means activation above about 4.9%
TEAD-YAP block: TEAD-YAP interaction inhibition; HEK-TIYL cells, TEAD-Gal4/YAP UAS-luciferase luminescence; inhibition, % at 9.12 µM; 640,000 compounds, 1.4% hits; AID 1259422; in the data active means inhibition above about 32%
MITF primary: human MITF inhibition, primary screen; O75030; AlphaScreen MITF homodimerization, bead proximity signal; inhibition, % at 2.6 µM; 650,000 compounds, 0.91% hits; in the data active means inhibition above about 50%
Each line names hits and unclear results; the compound was inactive in the other large screens.

CCOc1ccc(C(=O)NCC(=O)OCC(=O)c2c(C)[nH]c3ccccc23)cc1	FBW7 activator 2.1
Cc1ccc(-c2nc(-c3ccccn3)no2)cc1	TEAD-YAP block 95
O=C(NC1CCCCC1)c1ccc(Sc2ccc(Br)cc2)c([N+](=O)[O-])c1	none
c1cc(Nc2cc(C3CC3)[nH]n2)cc(Nc2ccc(N3CCOCC3)cc2)n1	TEAD-YAP block 85
CCOc1ccc(CN2CCN(C(=O)c3c(OC)cccc3OC)CC2)cc1	none
COc1ccc(NC(=O)c2cc(-c3ccncc3)nc3ccccc23)cc1	TEAD-YAP block 40
Cc1cc(OCC(=O)Nc2ccc3oc(-c4cccnc4)nc3c2)cc(C)c1Cl	none
COc1ccc(OC)c(-n2c(C)cc(/C=C3/C(=N)N4C=C(C)SC4=NC3=O)c2C)c1	TEAD-YAP block 47.1
CCCN(C(=O)c1coc(=O)c2ccccc12)c1ccccc1C	TEAD-YAP block 38
COc1ccc(Nc2nc(-c3sc(C)nc3C)cs2)cc1	TEAD-YAP block 42
COc1cc(OC)cc(C(=O)N2CCN(c3cccc(C)c3C)CC2)c1	TEAD-YAP block 47
O=C(c1ccc(OCc2ccccc2)cc1)N1CCCC1	TEAD-YAP block 84
CCC(C)(C)NC(=O)c1cc(OC)c(C)c(OC)c1	none
CCOC(=O)c1c(C)c(C(=O)Nc2ccc(OC)cc2OC)c(C)n1CC	TEAD-YAP block 46
C=CCNc1nc(C)nc2c1nnn2Cc1ccccc1	none
O=C(COc1ccc(C(=O)c2ccccc2)cc1)OCC(=O)N1CCc2ccccc21	none
CCCC(=O)NC(c1ccc(F)cc1)c1ccc2cccnc2c1O (centres undefined)	TEAD-YAP block 86.3
N#Cc1ccsc1NC(=O)c1ccccc1Cl	none
Cc1c(C(=O)Nc2c(F)cc(F)cc2Br)sc2ncn(CC(=O)N3CCCCC3C)c(=O)c12 (centres undefined)	none
CC1=C(C(=O)Nc2ccccc2C)C(c2ccccc2)C(C#N)=C(SCC(=O)Nc2ccccc2C)N1 (centres undefined)	none
Cc1ccccc1-c1ccc(N2CCN(S(C)(=O)=O)CC2)nn1	TEAD-YAP block 45
COc1ccc(NCC(O)Cn2c3ccccc3c3ccccc32)cc1 (centres undefined)	TEAD-YAP block 51
COc1ccccc1CNc1nc(C)nc2sc(C)c(C)c12	TEAD-YAP block 46.0
O=C(Cc1cccc(F)c1)N1CCC(O)(c2ccccn2)CC1	none
Cc1ccccc1-n1c(=S)sc2c(=O)n(-c3ccccc3)c(SCC(=O)c3ccccc3)nc21	none
COc1cc(NC(=O)c2ccc(-c3ccc(C(N)=O)cc3)s2)cc(OC)c1OC	none
CCC(=O)Nc1cccc(-n2nnnc2SCC(=O)N(C(C)C)C(C)C)c1	none
Cc1cc(O)c(C=O)c2c1C(=O)Oc1c(COC(=O)/C=C/C(=O)O)c(O)c(C(=O)O)c(C)c1O2	MITF primary 76
COC(=O)C1=C(C)NC2=C(C(=O)CC(c3ccccc3)C2)C1c1ccccc1OC(C)C (centres undefined)	none
CSc1ncc(Cl)c(C(=O)N2CCN(C)CC2)n1	none
O=C(Cc1ccccc1)Nc1cccc(-c2nnc(-c3cccc(NC(=O)Cc4ccccc4)c3)o2)c1	none
COc1ccc(C(=O)N2CCN(CCNC(=O)C(=O)Nc3ccccc3)CC2)cc1	none
CCCn1c(=O)c(C(=O)Nc2nc3ccc(Cl)cc3s2)c(O)c2ccccc21	none
O=c1c(Cl)c(Cl)cnn1Cc1ccccc1Cl	TEAD-YAP block 33
CC(=O)N1CCc2c(sc(NC(=O)c3ccc(C)cc3)c2C#N)C1	TEAD-YAP block 39
Cc1ccc(/C=C2\SC(=S)N(CCCC(=O)O)C2=O)cc1	TEAD-YAP block 92
Cc1ccc(-c2cc(C(F)(F)F)n3ncc(C(=O)Nc4ccc(OC(F)(F)F)cc4)c3n2)cc1	none
O=C(CCc1nc2ncccc2c(=O)n1Cc1ccccc1)Nc1ccc(F)cc1	none
CCC1C(=O)NCCN1Cc1ccc2c(c1)CN(Cc1ccc(Cl)cc1)CCO2 (centres undefined)	none
Cc1cnc(N2CCOCC2)nc1Nc1ccc(N2CCOCC2)cc1	none
Cn1nc(CC(=O)Nc2ccc(F)c(Cl)c2)c2ccccc2c1=O	FBW7 activator 1.9
OCCC1CCCCN1c1ccnc2c(-c3cccc(F)c3)cnn12 (centres undefined)	TEAD-YAP block 93
Cc1cccc(N2C(=O)NC(=O)/C(=C\c3ccoc3)C2=O)c1	MITF primary 57.6
COc1ccc(-c2nc3ccccc3n2C)cc1	TEAD-YAP block 32
COc1cccc(C(=O)Oc2coc(CSc3nc(C)cs3)cc2=O)c1OC	none
Cc1cc(-c2nc(Nc3ccc(-n4cnc(N5CCOCC5)n4)cc3)ncc2Cl)no1	TEAD-YAP block 39
CCOC(=O)C1=C(C)N(CC(C)C)C(=O)/C1=C\c1ccc(OC)cc1OC	none
Cc1nc(NC(=O)CSc2ncccc2-c2nc3ccccc3[nH]2)sc1C	TEAD-YAP block 73
CN(C1=C(Cl)C(=O)N(c2cccc(Cl)c2)C1=O)c1ccccc1	TEAD-YAP block 32.7
Cc1ccc(N2CC(C(=O)Nc3nccs3)CC2=O)cc1C (centres undefined)	TEAD-YAP block 44
Cc1ccc(NC(=O)c2cnn3ccccc23)cc1C	TEAD-YAP block 66
Oc1ccc(CCNc2nc(Nc3ncccn3)nc3c2ncn3C2CCCCC2)cc1	none
COc1ccc(N(CC(=O)Nc2c(C)n(C)n(-c3ccccc3)c2=O)S(=O)(=O)c2ccc(C)cc2)cc1OC	none
CCOc1ccc(S(=O)(=O)Nc2cc(C(=O)OC)ccc2C)cc1	TEAD-YAP block 55
CC(C)CC(=O)Nc1ccc2nn(-c3ccccc3)nc2c1	FBW7 activator 3.0
COc1ccc(N=C2SC(CC(=O)Nc3ccccc3)C(=O)N2CCN(C)C)cc1 (centres undefined)	none
Cn1cc(-c2ccc3cnc(Nc4ccccc4)cc3c2)cn1	TEAD-YAP block 36
CCOc1ccc(C2Oc3c(Cl)cc(Cl)cc3C=C2[N+](=O)[O-])cc1OCC (centres undefined)	TEAD-YAP block 64
COc1ccc(N2C(=O)C3C4c5ccccc5C(CO)(c5ccccc54)C3C2=O)cc1 (centres undefined)	none
CC(=O)c1ccc(/C=C/c2nc3ccccc3n2C)o1	TEAD-YAP block 53
Fc1ccc(CN2CCC(N3CCN(Cc4ccccc4)CC3)CC2)cc1	none
Cc1nc(NC(=O)C(c2ccccc2)c2ccccc2)sc1C	none
O=C(N/N=C/c1ccc(O)c(O)c1O)c1ccc(Cl)cc1Cl	none
CC1N=C2c3ccccc3N=C(SCc3ccc(C(C)(C)C)cc3)N2C1=O (centres undefined)	none
CCC(=O)c1ccc(OCC(O)CN(CCO)CCO)cc1 (centres undefined)	none
O=C(c1ccc2c(c1)CCO2)N1CCC2(CC1)OCc1cc(Cl)ccc1O2	TEAD-YAP block 37
COc1cc(-c2cnn3ccc(NCCO)nc23)ccc1O	none
O=C(CNC(=S)N(Cc1ccccc1F)C1CCCCC1)N1CCc2ccccc21	none
COc1ccc(OCc2cccc(C(=O)O)c2)cc1	TEAD-YAP block 93.5
C[C@@H]1CN(c2nncc(-c3cccc(C(F)(F)F)c3)n2)C[C@H](C)O1	none
CCOc1ccc(NC(=O)c2ccc(F)c(S(=O)(=O)NCc3ccccc3)c2)cc1	TEAD-YAP block 36.9
CCOc1ccc(NS(=O)(=O)c2ccc(CN3C(=O)c4cccnc4C3=O)cc2)cc1	none
